Here are results for 23 molecules from PubChem BioAssay (EPA / NIEHS).

Calls of active or inactive are those of the source. How the source made its calls: active means hit-call score of the fitted dose curve at least 0.9, where 1 is the maximum; inactive means score below 0.9.

The test is described as follows: CEETOX_H295R_MTT_cell_viability: Viability Assessment in the CeeTox HT-H295R MTT Assay (AID 2283718).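 On AC50: curve fitted both ways so AC50 may mark viability loss or gain.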 As to the method: CEETOX_H295R is a cell-based, multiplexed-readout assay that uses H295R, a human adrenal gland cell line, with measurements taken at 48 hours after chemical dosing in a 96-well plate.CEETOX_H295R_MTT_cell_viability is one of 23 assay component(s) measured or calculated from the CEETOX_H295R assay. It is designed to make measurements of cell number, a form of viability reporter, as detected with […] signals by MTT cytotoxicity assay technology.The assay component endpoint CEETOX_H295R_MTT_cell_viability was analyzed with bidirectional fitting relation to DMSO as the negative control and baseline of activity. Using a type of viability reporter in the MTT cytotoxicity assay, gain or loss-of-signal activity can be used to monitor cellular processes to understand changes in proliferation. To generalize the intended target to other relatable targets, this assay endpoint is annotated to cell cycle, where the subfamily is proliferation.
Cell culture and media preparation procedures were conducted in accordance with OECD Test No. 456 guidelines, with minor modifications. H295R cells (ATCC CRL-2128) were expanded for 5 passages and frozen in batches in liquid nitrogen. Prior to the steroidogenesis assay, H295R cells were thawed and passed at least 4 times. The maximum passage was 10. Cells were maintained in a 1:1 mixture of DMEM/F12 supplemented with 5ml/L ITS+ Premix (BD Bioscience) and 12.5 ml/L Nu-Serum (BD Bioscience). After seeding cells into 96-well plates at 50-60% confluency, cells were allowed to adhere overnight. Prior to chemical testing, culture medium was replaced with 175 uL medium containing 10 uM forskolin to stimulate steroidogenesis for 48 hours. Following prestimulation, forskolin medium was replaced with medium containing test chemical solubilized in DMSO (ensuring a final concentration of 0.1% DMSO). Test chemicals were incubated for 48 hours, then the medium was removed and split into 2 vials containing approximately 75uL each, and stored at -80 C prior to hormone analysis. For steroid quantification, media samples were shipped to OpAns, LLC (Durham, NC) on dry ice, and samples were thawed to room temperature prior to liquid-liquid extraction. Steroid hormones were extracted from media samples using methyl tertbutyl ether (MTBE). An extra derivatization with dansyl chloride was included for estrogen (estrone and estradiol) detection only. Steroid hormones were separated by HPLC, eluted using a reverse phase C18 gradient with electrospray positive ionization, followed by quantification by tandem mass spectrometry (MS/MS). Data were acquired on a MassHunter Workstation Acquisition version B03.01 (Agilent Technologies, Inc.) and processed using MassHunter Quantitative Analysis for QQQ. Accuracy was determined for each hormone analyte from 3 standards to determine upper and lower limits of quantification (ULOQ and LLOQ, respectively) using a 7-point standard curve. Precision and accuracy of the extraction and quantification methods were calculated as the percent relative standard deviation (%RSD) of the spiked standards and percent spiked standard recovered, respectively. The goal was to achieve 100% accuracy (i.e., recover all spiked-in standard at quantification with minimal loss during run time) and good precision (i.e., have %RSD <15% to ensure reproducibility). Test medium was removed following chemical exposure, and cell viability was evaluated in the same wells by MTT. MTT procedures were as follows: after removal of test medium, 500 uL of 0.5 mg/ml of 3-[4,5-dimethylthiazol-2-y]2,5-diphenyltetrazoliumbromide solution was added to the cells. Following a 4-hour incubation at 37 C and 5% CO2 to allow formazan-crystal formation, the MTT solution was removed and blue formazan salt crystals were solubilized using 500uL anhydrous isopropanol with shaking for 20 minutes. Absorbance was read at 570 and 650nm using a Packard Fusion microplate reader. […]
`O=C(c1ccccc1)c1ccc(Cl)cc1`: the result was inactive. Regarding `CCCCCCCCCc1ccc(OCCO)cc1`, the result was inactive. By AC50 is commonly meant the concentration at which the activity in the assay is half-maximal. Turning to `Nc1c(Br)cc([N+](=O)[O-])cc1Br`, the AC50 is 29.7 µM (active). As to `N#Cc1ccccc1O`, the molecule was classed as inactive.

On to `CC1CCCCC1`, for which the result was inactive. In the case of `CCn1c2ccccc2c2ccccc21`, the molecule was called inactive.

In the case of `Cc1cc(O)c(C(C)(C)C)cc1C(C)(C)C`, the result was inactive. Turning to `Oc1ccc2c(c1)CCC2`, the call was inactive. On to `Cc1cccc(C)n1`, for which the call was inactive. Consider `CCN(CC)c1ccc(N=Nc2ccccc2)cc1`, for which the outcome was inactive. In the case of `OCCC(O)CO` (stereo not drawn), the outcome was inactive. With `CCCCCCCCCCCCC[N+](C)(C)Cc1ccccc1`, the molecule was classed as inactive. With `CCCCC(CC)COC(=O)c1ccc(N(C)C)cc1` (stereo not drawn), the outcome was inactive. On the same count and under the same terms, under `CCOCOCC` stands “inactive”; under `CCN(CC)c1ccc(C=O)cc1`, “inactive”. `CSc1ccc(O)cc1C`: the result was inactive.

Take `CN1CN(C)CN(C)C1`: the outcome was inactive.

As to `CC(C)(C)c1cc(CCC(=O)NCCCCCCNC(=O)CCc2cc(C(C)(C)C)c(O)c(C(C)(C)C)c2)cc(C(C)(C)C)c1O`, the outcome was inactive.

`O=c1[nH]cccc1O`: the molecule was classed as inactive. As for `C[C@]12CC[C@H]3C(=CCc4cc(O)ccc43)[C@@H]1CCC2=O`, the call was inactive. For `O=C1C=CC(=O)N1c1ccccc1`, the molecule was called inactive. Still for that read-out and setting: next, `Nc1cccnc1N`: “inactive”; `O=C1c2ccccc2C(=O)c2c(Cl)cccc21`: “inactive”.
